The results in this text go back to PubChem BioAssay AID686971 (National Center for Advancing Translational Sciences (NCATS), 2013).

Screen size: about 360,000 compounds; about 7,500 (2.1%) were called active. Not shown: some 8% with an inconclusive outcome. Calls come from the whole dose curve; as a rule, active = well fitted cell-killing curve with a large enough effect; inconclusive = small, poorly fitted or top-dose-only effect, or effect the other way, or another doubt; inactive = no such curve, though single readings can be large or run the other way. Shown is part of a subset that was picked to be rich in actives. Entries that show only a call come without a potency.
Potency is the fitted concentration of half-maximal effect.

The assay in a line: qHTS for induction of synthetic lethality in tumor cells producing 2HG: qHTS for the HT-1080-IDH1KD cell line. The settings on record: HT-1080 IDH1 knockdown viability, ATP luminescence, 48 h; series mostly up to 46.1 µM. The method, boiled down:
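CellTiter-Glo luminescence after 48 h compound exposure at 37 degrees C of IDH1-knockdown HT-1080 cells in 5% FBS RPMI. %Activity scaled between DMSO wells and cell-free media wells, with curves fitted and assigned curve classes.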
A general note: In qHTS, concentration-response curves come from the screen itself.
For `CC(C)c1ccc(CC(=O)N2CCC2(C)C(=O)NS(=O)(=O)c2ccc(C(C)(C)C)cc2)cc1` (centres undefined), the Potency result was “inactive”.
As for `Cc1cc(C)c(-c2c(O)c3ccccc3n(C)c2=O)c(C)c1`, the Potency result is “inactive”.
Consider `CCN1/C(=C/c2ccc3ccc(C)cc3[n+]2CC)Sc2ccccc21`, for which the Potency was 20.6 µM (active).
Consider `C[C@@H]1CN([C@@H](C)CO)C(=O)CCCn2cc(nn2)CO[C@H]1CN(C)S(=O)(=O)c1ccc(-n2cccn2)cc1`, for which the Potency entry was “inactive”.
Under `COc1cc2nc(N3CCCN(C)CC3)nc(NC3CC3)c2cc1OC` stands “inactive”; under `CC1(C(=O)NCc2ccccc2)CSCC(=O)N1CCCn1ccnc1` (centres undefined), “inactive”; under `CO[C@@H]1CN(C)C(=O)c2cc(NC(=O)Nc3cc(F)ccc3F)ccc2OC[C@H](C)N(C(=O)c2ccccn2)C[C@@H]1C`, “inactive”.
As to `O=C(NCCO)c1cccc(-c2cccc3nccn23)c1`, the Potency entry was “inactive”.
For `O=C(NCC(O)c1nc2ccccc2[nH]1)c1ccc(Br)cc1` (centres undefined) the value was “inactive”; for `O=C(Cc1csc(Nc2nc(=S)[nH]c3ccccc23)n1)NCCCN1CCN(c2cccc(Cl)c2)CC1`, 20.6 µM (active).
`Cc1ccc(-c2nc3ccccn3c2Nc2ccc(F)cc2)o1`: the Potency entry was “inactive”.
Under `COc1ccc(NC(=O)c2cc(=O)[nH]c3ccccc23)cc1S(=O)(=O)N1CCOCC1` stands “inactive”; under `C=CCSc1nc2c(c(=O)[nH]c(=O)n2C)n1Cc1ccccc1`, “inactive”; under `COc1ccc(NC(=O)C2(C)Cc3c(-c4cccc(NC(C)=O)c4)ccnc3O2)cc1OC` (centres undefined), 14.6 µM (active).
As for `CCCCn1nnnc1C(c1ccccc1)N1CCN(c2ccccc2OC)CC1` (centres undefined), the Potency entry is “inactive”.
For `CSc1ccc(CNC(=O)C2(C)CCCN2C)cc1` (centres undefined) the value was “inactive”.
Under `OCCC#Cc1ccc(N2C(c3ccsc3)=Cc3ccc(F)cc3C2c2c[nH]c3ccccc23)cc1` (centres undefined) stands 25.9 µM (active); under `CCc1nc2ccc(C(=O)Nc3ccc(OC)c(OC)c3)cn2c1N(C)C(=O)c1cccc(OC)c1`, “inactive”.
`O=C(c1ccc2c(=O)n(Cc3ccco3)c(=S)[nH]c2c1)N1CCCC1`: the Potency entry was “inactive”.
For `CCNC(=O)C1(C)CCCN(C(=O)c2c(C)noc2C)C1` (centres undefined) the value was “inactive”; for `c1ccc2c(NC3C4CC5CC(C4)CC3C5)nc(N3CCOCC3)nc2c1` (centres undefined), 18.4 µM (active); for `COc1ccc(NC(=O)c2nc(-n3nc(C)cc3C)ccc2Cl)cc1Cl`, “inactive”.
With `Cc1c(NC(=O)COC(=O)/C=C/c2cccc(F)c2)c(=O)n(-c2ccccc2)n1C`, the Potency entry was “inactive”.
Regarding `Cc1nc(-c2ccc(Cl)cc2)sc1C(=O)CBr`, the Potency entry is “inactive”.
As for `CN(C)C1CN(Cc2cn(Cc3ccccc3)nn2)S(=O)(=O)C1` (centres undefined), the Potency result was “inactive”.
For `Cc1ccc(-c2nc3c(Cl)cc(C(F)(F)F)cn3c2Cc2cccc(Cl)c2)cc1`, the Potency entry is “inactive”.
Take `O=C(OC1CC2CC1[C@H]1CCCCN1C2=O)N1CCOCC1` (some centres undefined): the Potency entry was “inactive”.
As for `Cc1c(/C=N/N2C(=O)C3C4C=CC(C4)C3C2=O)c2ccccc2n1C` (centres undefined), the Potency entry was “inactive”.
As for `Cc1ccc([C@H]2C[C@H](O)[C@@H](n3cc(COC(=O)c4ccccc4)nn3)CN2CC2CCCCC2)cc1`, the Potency entry is “inactive”.
For the compound `COc1ccc(C(C)(O)c2nc(-c3ccc(C)c(C)c3)cs2)cc1` (centres undefined), the Potency entry is “inactive”.
For `CC(C)NC(=O)c1ccc(Cl)cc1Cl`, the Potency entry was “inactive”.
Under `O=C(CSc1ccccc1)Nc1nnc(/C=C/c2ccccc2)s1` stands 18.4 µM (active).
For `Cc1cc(C)n(CC(O)CN(c2ccccc2)S(=O)(=O)c2ccc3ccccc3c2)n1` (centres undefined) the value was “inactive”.
In the case of `CN(C)CCOCCOc1ccc(Cl)c2ccccc12`, the Potency was 20.6 µM (active).
As to `O=c1ccc2c(-c3ccccc3S(=O)(=O)O)c3ccc(O)c(O)c3oc-2c1O`, the Potency was 14.6 µM (active).
As to `Cc1onc(-c2ccccc2)c1-c1nnc(COC(=O)c2ccc(N(C)C)cc2)o1`, the Potency entry is “inactive”.
Turning to `NCCCCC(C(=O)O)N(C(=O)OCc1ccccc1)C(=O)OCc1ccccc1` (centres undefined), the Potency entry is “inactive”.
Regarding `CCCNC(=O)C1(C)CCN1C(=O)C1(c2ccccc2)CC1` (centres undefined), the Potency result is “inactive”.
On to `O=C1c2cccnc2C(=O)N1Cc1cccs1`, for which the Potency entry is “inactive”.
Turning to `CC1=NNC(=O)C1CCC(=O)N/N=C(\C)c1ccc(Cl)cc1` (centres undefined), the Potency result is “inactive”.
As for `COc1cccc2c1C(=O)c1c(O)c3c(c(O)c1C2=O)CC(O)(C(C)=NNC(=O)c1ccc(Cl)c(Cl)c1)CC3OC1CC(N)C(O)C(C)O1` (centres undefined), the Potency is 1.16 µM (active).
Turning to `O=C(Nc1ccc(C(=O)N2CCOCC2)cc1)Nc1cccc(C(F)(F)F)c1`, the Potency entry was “inactive”.
As for `Cc1cccc(NC(=O)c2nc(S(=O)(=O)Cc3ccccc3)ncc2Cl)c1`, the Potency was 6.51 µM (active).
As to `CC1(C)OC(=O)C2=C(C[C@@H](C3CC3)O[C@H]2c2ccc(Cl)cc2)O1`, the Potency result is “inactive”.
Turning to `C[C@@H]1CC[C@@]2(OC1)O[C@H]1C[C@H]3[C@@H]4CC=C5C[C@@H](O)[C@H](O)C[C@]5(C)C4CC[C@]3(C)[C@H]1[C@@H]2C` (some centres undefined), the Potency entry was “inactive”.
For `CC(=O)OC1CCC2(C)C(=CCC3C4CC(=O)N(O)C(=O)C4(C)CCC32)C1` (centres undefined) the value was 25.9 µM (active).
`COc1cccc(C(O)c2nc(-c3ccc(C)c(C)c3)cs2)c1` (centres undefined): the Potency entry is “inactive”.
For `COc1cc(NC(=O)c2[nH]cnc2C(N)=O)cc(C(=O)Nc2cccc(C(F)(F)F)c2)c1` the value was 20.6 µM (active); for `CCOC(=O)C1=C(c2ccc(OC)cc2)C(=O)c2ccccc2C1=O`, 7.31 µM (active); for `O=C(Nc1cccc(-c2cscn2)c1)C1CCN(Cc2ccsc2)CC1`, “inactive”.
Under `CCOC(=O)N1C(=O)C[C@](Sc2ccc(C)cc2)(C(=O)OC)[C@H]1c1ccccc1` stands “inactive”; under `CCC(C)C(=O)Nc1ccccc1N1CCN(c2ccc(F)cc2)CC1` (centres undefined), “inactive”; under `Nc1ncnc2c1ncn2[C@@H]1O[C@H](C(=O)NCC(F)(F)F)[C@@H](O)[C@H]1O`, “inactive”.
For `C=CCSc1nsc(NC(=O)Nc2cccc(C(C)=O)c2)n1`, the Potency is 16.4 µM (active).
`O=C(Nc1cccc2cccnc12)c1ccc2sc([C@H]3C[C@H](O)[C@@H](CO)O3)nc2c1`: the Potency entry was “inactive”.
`COc1ccc(OC)c(NC(=O)C2(C)CCN2C(=O)Cc2ccccc2)c1` (centres undefined): the Potency result is “inactive”.
For the compound `NS(=O)(=O)c1ccc(NC(=O)CSc2nnc3c(n2)[nH]c2ccccc23)cc1`, the Potency result is “inactive”.
With `Cc1c(CCO)c(=O)[nH]n1C(=O)c1c(F)cccc1F`, the Potency is 6.31 µM (active).
With `CCOC(=O)c1cc(NC(=O)c2cccnc2)ccn1`, the Potency entry is “inactive”.
On to `CC1(C(=O)NS(=O)(=O)Cc2cccc(Cl)c2)CCN1C(=O)Cc1ccc(Cl)cc1Cl` (centres undefined), for which the Potency entry was “inactive”.
For `COc1ccc(C(=O)NN(C)c2nc(-c3ccccc3)cc(C)c2S(C)(=O)=O)cc1`, the Potency entry was “inactive”.
`COc1cc(Br)cc(/C=N/c2ncn[nH]2)c1O`: the Potency is 15.8 µM (active).
Turning to `CC(=O)Nc1ccc(Nc2cc(C)nc(Nc3ccc(NC(C)=O)cc3)n2)cc1`, the Potency entry is “inactive”.
Under `CC(C)C1CCN(C(=O)C2CCC(=O)N(C3CCCCCC3)C2)CC1` (centres undefined) stands “inactive”; under `Cc1ccc(C(=O)NNC(=O)c2cccs2)cc1`, “inactive”; under `CCN(CC)CCn1c2ccc(Cl)cc2c2nc(C)sc21`, “inactive”.
Consider `CCC(C)Sc1nc2c(c(=O)[nH]c(=O)n2C)n1CC(O)COc1cccc2ccccc12` (centres undefined), for which the Potency result was “inactive”.
Consider `CC1(C)CN(Cc2cccnc2)C(=O)[C@H]1CC(=O)Nc1ccc(Br)cc1`, for which the Potency entry is “inactive”.
On to `CCOC(=O)c1cnc(-n2nc(C)cc2C)nc1NNc1cc(C)nc(-c2ccccc2)n1`, for which the Potency result is “inactive”.
Turning to `O=C(NN=Cc1ccccc1O)NN=Cc1ccccc1O`, the Potency was 8.2 µM (active).
In the case of `O=C(Nc1ccc(Cl)cn1)c1ccccc1-c1ccccc1`, the Potency entry was “inactive”.
As to `O=C(Nc1ccc2c(c1)OCCO2)c1ccoc1`, the Potency result was “inactive”.
For the compound `C[C@]12CC[C@H](O)CC1=CCC1C2CC[C@@]2(C)C1CC[C@@H]2NC(=O)CCC(=O)O` (some centres undefined), the Potency result was “inactive”.
Under `Cc1cccc(C(=O)Nc2ccc(C(=O)N/N=C/c3cccc(C)n3)cc2)c1` stands “inactive”.
Turning to `CCCNC(=O)C1(C)CCCN(C(=O)c2cccc(OC(C)=O)c2C)C1` (centres undefined), the Potency result was “inactive”.
Turning to `CN(C)c1cccc(NC(=O)c2ccc(-c3ccc(F)c(F)c3)c3ccoc23)c1`, the Potency result was “inactive”.
Under `Cc1cccc2nc(CSc3nc4[nH]ncc4c(=O)n3-c3cccc(Cl)c3)cc(=O)n12` stands “inactive”; under `O=C(CCN1CCCCC1)Nc1ccc(F)c(F)c1`, “inactive”; under `CC(=O)Nc1cc(-c2cccc(CO)c2)cn2c(-c3cccc(C(F)(F)F)c3)cnc12`, “inactive”.
As to `OC[C@@H]1CN(Cc2cccs2)C[C@H](n2cnc3c(Nc4ccccc4)ncnc32)O1`, the Potency result is “inactive”.
For `CC(C)OC(=O)c1ccc(NCc2cc(O)ccc2O)cc1Cl` the value was 23.1 µM (active); for `CCCCc1nc2ccc(F)cc2cc1C`, “inactive”; for `Cn1c(CC(=O)NNC(=O)c2ccccc2F)nc2ccccc21`, “inactive”.
Consider `CC1=C(C(=O)N2CCOCC2)CC(CC(=O)NCCN2CCOCC2)C(=O)N1CCC1=CCCCC1` (centres undefined), for which the Potency entry was “inactive”.
For `Cn1c(=O)[nH]c(=O)c2c1[nH]c(=S)n2Cc1ccccc1`, the Potency result was “inactive”.
For `Cc1ccccc1NC(=O)Cc1nc(COC(=O)c2ccc(C(F)(F)F)cc2)cs1` the value was “inactive”.
Regarding `Cc1onc(-c2ccccc2Cl)c1C(=O)OCc1nnc(-c2ccccc2)o1`, the Potency result is “inactive”.
Under `C[C@H](CO)N1C[C@H](C)[C@@H](CN(C)C(=O)C2CCCCC2)OCc2cnnn2CCCC1=O` stands “inactive”.
For `CC(OC(=O)c1ccc(NC(=O)CC#N)cc1)C(=O)Nc1ccc(S(=O)(=O)N2CCCC2)cc1` (centres undefined) the value was “inactive”.
Turning to `CCCCNC(=O)C[C@@H]1C[C@@]2(C(=O)OC)CC(C)(C)CC=C2N(Cc2ccco2)C1=O`, the Potency entry is “inactive”.
For `OC[C@@H]1CN(Cc2ccc3c(c2)OCO3)C[C@H](n2cnc3c(NCc4ccco4)ncnc32)O1` the value was “inactive”.
Take `COc1ccccc1CN1CCN(C(c2ccccc2)c2ccccc2)CC1`: the Potency entry is “inactive”.
On to `CC1(C)CC(=O)C=C(c2ccc(COC(=O)c3cc(F)cc(F)c3)cc2)C1=O`, for which the Potency entry was “inactive”.
Take `O=c1cc(-c2ccccc2)[nH]c2cc(F)ccc12`: the Potency was 4.11 µM (active).
`Cc1cc2c3ccccc3[nH]c(=O)n2n1`: the Potency entry is “inactive”.
Under `COCCSc1nnc(NC(=O)CCS(=O)(=O)Cc2ccccc2)s1` stands “inactive”.
Consider `Cc1cc(C(=O)N/N=C/c2cc([N+](=O)[O-])cc(C)c2O)n[nH]1`, for which the Potency was 16.4 µM (active).
Under `O=C(Nc1cccc(C(=O)O)c1)/C(=C\c1ccccc1)NC(=O)c1ccc(Br)o1` stands “inactive”.
In the case of `O=C(Cc1ccc(-c2ccccc2)cc1)NC(c1ccccc1)c1ccccc1`, the Potency result is “inactive”.
